Inconclusive results are not listed. Where a call stands in place of a potency, no number is given. Active and inactive are the calls of the source. The call rests on the fitted dose curve; in most records, active means well fitted inhibition curve with a large enough effect; inconclusive means small, poorly fitted or top-dose-only effect; inactive means flat fitted curve, though single readings scatter.
Target: Tyrosine-protein phosphatase non-receptor type substrate 1 (Homo sapiens) + Leukocyte surface antigen CD47 (Homo sapiens) (UniProt P78324+Q08722)
Sequence (P78324 whole entry, looked up): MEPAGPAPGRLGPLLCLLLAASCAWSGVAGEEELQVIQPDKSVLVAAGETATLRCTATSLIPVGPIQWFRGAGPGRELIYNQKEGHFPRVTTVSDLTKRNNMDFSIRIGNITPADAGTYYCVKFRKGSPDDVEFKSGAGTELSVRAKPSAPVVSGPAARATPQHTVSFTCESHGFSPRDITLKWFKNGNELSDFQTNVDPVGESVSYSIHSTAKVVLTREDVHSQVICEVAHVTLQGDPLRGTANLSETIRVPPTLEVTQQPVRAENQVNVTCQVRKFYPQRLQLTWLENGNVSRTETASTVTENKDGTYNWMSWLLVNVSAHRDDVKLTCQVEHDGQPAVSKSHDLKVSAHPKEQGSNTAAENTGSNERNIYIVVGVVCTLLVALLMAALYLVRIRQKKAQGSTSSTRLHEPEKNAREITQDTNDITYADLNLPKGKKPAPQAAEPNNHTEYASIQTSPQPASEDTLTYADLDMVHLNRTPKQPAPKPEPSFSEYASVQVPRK
Sequence (Q08722 whole entry, looked up): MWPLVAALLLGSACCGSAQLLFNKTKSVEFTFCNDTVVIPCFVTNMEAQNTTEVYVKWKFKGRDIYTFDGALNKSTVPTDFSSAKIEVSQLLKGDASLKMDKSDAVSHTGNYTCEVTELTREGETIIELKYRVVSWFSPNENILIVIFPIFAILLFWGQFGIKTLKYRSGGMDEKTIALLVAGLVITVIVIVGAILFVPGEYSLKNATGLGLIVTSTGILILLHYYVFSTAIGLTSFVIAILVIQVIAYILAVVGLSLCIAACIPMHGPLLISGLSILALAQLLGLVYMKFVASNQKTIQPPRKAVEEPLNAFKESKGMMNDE
Test: CD47-SIRPalpha protein protein interaction - Alpha assay qHTS validation (AID 1347059);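 further: bead proximity luminescence from CD47 binding SIRPalpha after compound preincubation with SIRPalpha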
Settings: AlphaScreen CD47-His/biotin-SIRPalpha binding, LOPAC; series mostly up to 38.3 µM
Text: SIRPalpha is a myeloid cell expressed immunomodulatory receptor that binds the tumor expressed immune checkpoint CD47. Therapeutic disruption of this interaction leads to immune-mediated tumor rejection. This assay was used to quantitate CD47-SIRPalpha binding biochemically and evaluate chemical libraries for novel CD47-SIRPalpha inhibitors. To recapitulate the biological interaction of CD47 and SIRPalpha, we designed expression constructs to produce their recombinant, soluble, extracellular interaction domains. CD47 was produced with an N-terminal 6His tag. SIRPalpha was produced with an N-terminal Avi-Tag for site-specific biotin incorporation. The CD47-SIRPalpha interaction was measured by AlphaScreen using affinity tag linked reagents (Ni-NTA acceptor bead and streptavidin donor bead). SIRPalpha without biotin incorporation was used as a positive control inhibitor.
PROTOCOL TABLE (as described by Miller, T. et al. 2019)
SEQUENCE No. (e.g., 1, 2, 3, etc.); […] (e.g., Cells, Incubation, Reagent, etc.); VALUE and DESCRIPTION.
1a. Reagent. 2 uL SIRPalpha-biotin (25 nM) added to respective wells in Assay buffer; white/solid bottom high base, med bind 1536-well plates (Greiner 789075)
1b. Reagent. 2 uL Assay buffer negative control for background fluorescence
2. Reagent. 23 nL library compounds (7-pt, 1:4 intraplate titration series) or DMSO control transferred by Pin Tool
3. Centrifuge. Centrifuge plate for 30 s at 1000 RPM
4. Incubation.#Incubate reagents at room temperature for 30 min, protected from light
5. Reagent. 2 uL CD47-His (12.5 nM) in Assay buffer
6. Centrifuge. Centrifuge plate for 30 s at 1000 RPM
7. Incubation.#Incubate reagents at room temperature for 30 min, protected from light
8. Reagent. 1 uL Ni-NTA beads (10 ug/mL) added to respective wells
9. Reagent. 1 uL SAV beads (10 ug/mL) added to respective wells
10. Centrifuge. Centrifuge plate for 30 s at 1000 RPM
11. Incubation. Incubate reagents at room temperature for 30 min, protected from light
12. Detector. Measure AlphaScree n on EnVision (1536A1 aperture)
Where possible, perform Donor bead dilution and addition away from direct sunlight or with bright overhead lights turned off (<100 lux, similar to hallway lighting). Lighting should still be bright enough to allow accurate pipetting.
1. Assay buffer composition.#Phosphate buffered saline (PBS; 10 mM Phosphate, 137 mM NaCl, and 2.7 mM KCl; pH 7.4), 0.05% IGEPAL CA-630
2. 23nL of […] library compounds (7 plates) or DMSO vehicle control transferred to 9 Greiner white/solid bottom high base, TC plates in 7 interplate 1:5 titrations (see Yasgar, A. et al. 2008) with Pintool. Two of the 9 plates are DMSO-only in compound field at beginning and end of compound library-treated plates.
12. Aperture = 1536 plate HTS AlphaScreen; plate-detector distance = 0; Total measurement time = 240; Ex. time = 80 ms (33%); Afterglow CT1 corr. factor = 0; Glow CT2 corr. factor = 0; Bleach CT3 corr. factor = 0; Ref. signal= 417733; Ref. AD gain = 2

Row | SMILES | Potency
1 | N=C(N)SCCN | inactive
2 | C#CC(N)CCC(=O)O (stereo not given) | inactive
3 | CC(C)Cn1c(=O)n(C)c(=O)c2[nH]cnc21 | inactive
4 | O=[N+]([O-])c1cccc2c(Br)[nH]nc12 | inactive
5 | O=C1OC(=O)C2C3CCC(O3)C12 (stereo not given) | inactive
6 | Cc1nc2c(OCc3ccccc3)cccn2c1CC#N | inactive
7 | NC(=O)CC[C@H](N)C(=O)O | inactive
8 | C#CCn1c(=O)c2c(ncn2C)n(C)c1=O | inactive
9 | CC1CNCCN1S(=O)(=O)c1cccc2cnccc12 (stereo not given) | inactive
10 | CCCc1c(-c2ccc(O)cc2)nn(-c2ccc(O)cc2)c1-c1ccc(O)cc1 | inactive
11 | COc1cc2c(CCNC(C)=O)c[nH]c2cc1O | inactive
12 | O=c1oc(Cl)c(Cl)c2ccccc12 | inactive
13 | Nc1ccc(N2C(=O)c3ccccc3C2=O)c(Cl)c1 | inactive
14 | CO/N=C(\C(=O)N[C@@H]1C(=O)N2C(C(=O)O)=C(CSc3nc(=O)c(O)nn3C)CSC12)c1csc(N)n1 (stereo not given in full) | inactive
15 | O=C(O)/C(=C/c1c(C(=O)O)[nH]c2cc(Cl)cc(Cl)c12)c1ccccc1 | inactive
16 | O=c1[nH]c(=O)c2nc3ccccc3nc2[nH]1 | inactive
17 | Cc1ccc([N+](=O)[O-])cc1S(=O)(=O)N(C)C | inactive
18 | Cn1c(=O)c2c(nc(/C=C/c3cccc(Cl)c3)n2C)n(C)c1=O | inactive
19 | NC1(C(=O)O)CCc2cc(C(=O)O)ccc21 (stereo not given) | inactive
20 | COc1ccccc1N1CCN(CCCCNC(=O)c2ccc3ccccc3c2)CC1 | inactive

Row | SMILES | Potency
21 | Cc1ccc2c(c1)C(N1CCN(C)CC1)=Nc1cccnc1N2 | inactive
22 | C[C@@H](NCCc1ccc(O)cc1)[C@@H](O)c1ccc(O)cc1 | inactive
23 | NC(N)=NC(N)=Nc1cccc(Cl)c1 | inactive
24 | NCCCCN=C(N)N | inactive
25 | NC(=O)CNCCC(c1ccccc1)c1ccccc1 | inactive
26 | O=c1[nH]ccc2c(O)cccc12 | inactive
27 | Fc1ccc(CN(C2=NCCN2)c2c(Cl)cccc2Cl)cc1 | inactive
28 | O=C(O)C1=CCNCC1 | inactive
29 | NCC(O)c1ccc(O)c(O)c1 (stereo not given) | inactive
30 | CCCCCCCCCCC/C=C\C(C)(C)/C=C\CCCC(=O)O | inactive
31 | Cc1nc(N=Nc2ccc(S(=O)(=O)O)cc2S(=O)(=O)O)c(COP(=O)(O)O)c(C=O)c1O | inactive
32 | C[C@H]1CC2C3CCC4=CC(=O)C=C[C@]4(C)[C@@]3(Cl)[C@@H](O)C[C@]2(C)[C@@]1(O)C(=O)CO (stereo not given in full) | inactive
33 | CCCn1c(=O)c(C)cn2nc(N)nc12 | inactive
34 | N[C@@H](Cc1ccc(F)cc1)C(=O)O | inactive
35 | N=C(N)SCCc1cnc[nH]1 | inactive
36 | Cc1cccc(C2CN(C)CCc3c2cc(O)c(O)c3Cl)c1 (stereo not given) | inactive
37 | Oc1ccc(/C=C/c2ccc(/C=C/c3ccc(O)cc3)c(Br)c2)cc1 | inactive
38 | CC(C)[C@@H]1CC[C@@H](C)C[C@@H]1P(=O)(c1ccccc1)c1ccccc1 | inactive
39 | Nn1nnc2ccccc21 | inactive
40 | CC[C@@H]1Cc2cc(O)ccc2C2=C1c1ccc(O)cc1C[C@H]2CC | inactive

— PubChem BioAssay (NCATS)
